Out of some 360,000 compounds screened, about 3,600 (1%) were called active. For the sample, actives were picked, then their nearest neighbours and some compounds at random. Values without a mark were called inactive.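 The calls were made as follows: active = compounds whose plate-normalised and pattern-corrected inhibition of the luciferase reporter signal at the single screening dose is 50% or more; inactive = the rest.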

This experiment is described as follows: inhibitors of TROY-driven NF-kB signaling, primary screen, Q293 LMP1-TROYcd cells, NF-kB luciferase, uHTS (AID 1347056). Conditions: Q293 LMP1-TROYcd NF-kB luciferase reporter, 4 h; at 10 µM; stronger effect = higher value.
As to `Clc1ccccc1Nc1nc(NCc2cccs2)nc2ccsc12`, the inhibition was 6.87%.
With `COc1ccc(-c2cc(C(F)(F)F)nc(S(C)(=O)=O)n2)cc1OC` the figure was 55% (active); with `Cc1ccnc(NC(=O)C(C)N2C(=O)c3ccccc3C2=O)c1` (stereo unspecified), -1.82%.
With `NC1=NC(=O)S/C1=C\c1ccc(O)cc1` the figure was -17.8%.
With `CCOC(=O)N1CCN(Cc2nc3ccc([N+](=O)[O-])cc3c(=O)n2-c2cccc(OC)c2)CC1`, the inhibition was 5.96%.
With `Cc1csc(NC(=O)CSc2nc(=O)cc(N)n2-c2ccc(F)cc2)n1` the figure was -68.1%.
For the molecule `O=C(CCc1nc(-c2ccccc2)no1)Nc1cccc(C(=O)NC2CC2)c1`, the inhibition is 18.6%.
Regarding `Cc1ccc(CNC(=O)C2(C(F)(F)F)C/C(=C\Cc3ccccc3)CCCO2)o1` (stereo unspecified), the inhibition was 6.34%.
As to `COC(=O)CCNc1ccc2c(c1)OCCO2`, the inhibition was 78.2% (active).
`CCOC(=O)c1cc(C)sc1NC(=O)C1CCC1`: the inhibition is 12.2%.
Consider `CC(=O)Nc1cccc(-c2cc(NC=O)c3ncc(-c4ccc(F)c(Cl)c4)n3c2)c1`, for which the inhibition was 83.1% (active).
With `O=C(Nn1c(SCc2ccc([N+](=O)[O-])cc2)nc2ccccc2c1=O)c1ccc(F)cc1` the figure was 36.3%; with `Fc1ccccc1-c1cc2cc3c(cc2cn1)OCO3`, -40.9%.
For the molecule `CC(C)CCC(C)NC(=O)c1ccc2nccnc2c1` (stereo unspecified), the inhibition was -39.8%.
Take `CCN1CCCC1CNC(=O)c1cc2cc(OC)c(OC)cc2[nH]1` (stereo unspecified): the inhibition was -3.54%.
With `O=C(COC(=O)c1ccncc1)c1ccccc1` the figure was -18.8%; with `COc1ccc(C)cc1NC(=O)CSc1cccc[n+]1[O-]`, 13%; with `COc1ccc(-c2nc(-c3ccccc3)no2)c(OC)c1`, 72.5% (active).
With `O=C(Nc1nnc(COc2ccccc2)s1)Nc1ccccc1F` the figure was -7.72%; with `O=C1CSC(=O)N1CCOCCN1C(=O)CSC1=O`, -11.1%.
Regarding `COCCN(Cc1cc2cc3c(cc2nc1Cl)OCO3)C(=O)c1cccc(C)c1`, the inhibition is 19.8%.
Consider `CC(Oc1ccc2c(-c3ccccc3)cc(=O)oc2c1)C(=O)NC(Cc1c[nH]c2ccccc12)C(=O)O` (stereo unspecified), for which the inhibition was -3.69%.
With `CC[C@@H]1Cc2cc(O)ccc2C2=C1c1ccc(O)cc1C[C@H]2CC`, the inhibition is 59.9% (active).
For the molecule `CCCCN1Cc2c(nc3cc(-c4ccccc4)[nH]n3c2=O)C1=O`, the inhibition was 6.47%.
For `CN1OC[C@@H]2CN(S(=O)(=O)c3cccc(C(F)(F)F)c3)[C@H](c3ccc(-c4cc5ccccc5o4)cc3)C[C@@H]21`, the inhibition was 64.2% (active).
With `O=C(COC(=O)c1cccnc1Cl)NC(=O)NC1CCCCC1` the figure was -1.94%; with `CCCCN1C(=O)C(=O)N(CC(=O)Nc2cccc(C(C)=O)c2)C1=O`, -16.1%.
Take `CC1O[C@H](OC2C(COC3OC(CO)C(O)[C@H](O)C3O)OC(OC3CC[C@]4(C)C(CC[C@@]5(C)[C@@H]4C=C[C@]46OC[C@@]7(CCC(C)(C)C[C@H]74)C(O)C[C@@]56C)C3(C)C)C(O)C2O)C(O)C(O)C1O` (stereo partly specified): the inhibition was -9.36%.
With `CC1CN(C2CCCCC2)c2nc3c(c(=O)n(C)c(=O)n3C)n2C1` (stereo unspecified) the figure was -2.69%.
With `COC(=O)C1(S(=O)(=O)C2(C(=O)OC)CCCC2)CCCC1` the figure was 10.4%.
For the molecule `Cc1ccnc(NC(=O)c2ccc(Cl)c([N+](=O)[O-])c2)c1`, the inhibition was -25.6%.
For `CCCS(=O)(=O)N1CCC(C(=O)NCCc2ccc(OC)c(OC)c2)CC1`, the inhibition was 0.11%.
In the case of `O=C(COC(=O)c1ccccn1)NNC(=O)c1ccc([N+](=O)[O-])cc1`, the inhibition is -4.92%.
Take `COc1ccc(S(=O)(=O)N2C[C@H]3CON(C)[C@H]3C[C@H]2c2cccc(Br)c2)cc1`: the inhibition is 0.2%.
Turning to `O=C(N/N=C/c1ccc(OC(=O)c2ccccc2Cl)cc1)c1ccc(O)cc1`, the inhibition was 54.5% (active).
As for `Cc1cc(NS(=O)(=O)c2ccc(NC(=O)c3cccnc3)cc2)nc(C)n1`, the inhibition was 9.3%.
With `CC(=O)c1cc(CN2CCC(n3nccc3NC(=O)c3ccccc3Cl)CC2)cs1` the figure was -6.73%.
In the case of `O=[N+]([O-])c1ccc(N2CCN(S(=O)(=O)c3ccccc3)CC2)cc1N1CCc2ccccc2C1`, the inhibition is -19.3%.
Regarding `CCCC(C(=O)NC1CCCC1)N(C(=O)Cn1nnc(-c2ccc(C)o2)n1)c1cccc(O)c1` (stereo unspecified), the inhibition is -5.35%.
Regarding `COc1cccc(-c2cc3nc4c(c(N5CCC6(CC5)OCCO6)n3n2)CCCC4)c1`, the inhibition was 7.88%.
As to `Cc1ccc(S(=O)(=O)N2CCC3(CC2)OCCO3)c(C)c1`, the inhibition is 5.19%.
With `O=C(Oc1ccc(-c2nnco2)cc1)c1ccc(F)c(S(=O)(=O)N2CCOCC2)c1` the figure was 40.2%.
As to `O=C(/C=C/Sc1ncn[nH]1)c1ccc(Cl)cc1`, the inhibition is 66% (active).
With `N#Cc1cccc(NC(=O)c2cc(C3CCCCN3C(=O)CCc3ccccc3)on2)c1` (stereo unspecified) the figure was 19.9%.
For the molecule `COc1ccc(Cc2nnc(SCC(=O)Nc3ccc(C)c(C)c3)o2)cc1OC`, the inhibition was 8.78%.
On to `CC(=O)c1cccc(NC(=O)C2CCN(C(=O)c3ccccc3Cl)CC2)c1`, for which the inhibition is 1.66%.
With `C=C(C)C1CC=C(C)/C(=N/NC(=O)CCCNc2cccc(C)c2)C1` (stereo unspecified), the inhibition is 5.76%.
For the molecule `COc1ccc2c(c1)C(SCC(=O)NCc1ccccc1)CC(C)(C)O2` (stereo unspecified), the inhibition is -9.24%.
`Cc1[nH]c(=O)c(C(=O)/C=C/c2ccccc2)c2c1CCCC2`: the inhibition is 52% (active).
As for `CCCc1ccc(-c2c(C)sc(NC(=O)c3ccnn3C)c2C#N)cc1`, the inhibition is 61.4% (active).
As to `CC(NC(=O)COC(=O)c1ccc(Cl)cc1O)c1ccc(F)cc1` (stereo unspecified), the inhibition was 4.75%.
Turning to `CCCS(=O)(=O)NC(=O)C1(C)CCN(C(=O)c2sccc2C)C1` (stereo unspecified), the inhibition was -21%.
`CC(=O)Nc1nc2c(s1)C(=O)NCC(C)(C)C2`: the inhibition is 16.5%.
For `CCCc1cc(=O)[nH]c2nnc(SCC(=O)Nc3nnc(SCC)s3)n12`, the inhibition was -11.1%.
`COc1cccc(N=c2oc3c(C)ncc(CO)c3cc2C(N)=O)c1`: the inhibition is -39.2%.
`O=C(Oc1ccc(-c2nc(-c3ccccn3)no2)cc1)c1ccccc1`: the inhibition is 60% (active).

The record behind these values is PubChem BioAssay AID1347056 (Sanford-Burnham Center for Chemical Genomics, 2019).
